PubChem BioAssay
For some assays here: Potency and affinity values are given separately. Activity calls are given as the source filed them.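 How the source made its calls, unless noted: active means thallium flux through the channel raised or lowered by more than 3 SD from vehicle-only wells, actives on both sides; inactive means the rest.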

Columns and labels:
[1] = circadian clock period modulators, cell-based, LOPAC library, luminescence reporter (AID 2774; call rule not given here;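 further: values are relative to mean of DMSO wells on each plate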); conditions: circadian reporter cells, at 7 µM, actives lie on both sides
[2] = hESC survival regulators, cell-based (AID 493140; call rule not given here;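 further: cells exposed to compounds for four days before counting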); conditions: human embryonic stem cell survival screen; stronger effect = higher value
[3] = tested on: Hepatitis C virus NS3 helicase; assay: HCV NS3 helicase inhibitors, primary screen, biochemical, fluorescence polarization, LOPAC1280 library (AID 687035; in the data active means inhibition above about 37%); conditions: Purified HCV NS3 helicase, Cy5-dT15 ssDNA binding fluorescence polarization; stronger effect = higher value; concentration not given here
[4] = Cy5 fluorescence quenching or enhancement artefacts, artefact control for HCV NS3 helicase inhibitor project, biochemical, LOPAC1280 (AID 687037; call rule not given here); conditions: Cy5-DNA-NS3h complex fluorescence interference counterscreen
[5] = modulation of C. elegans fzo-1 (AID 1259413; call rule not given here;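 further: fzo-1 mutant C. elegans worms in liquid wells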); conditions: C. elegans fzo-1 modulator screen, mean read-out; stronger effect = higher value
[6] = tested on: Aerobactin synthetase IucA (Klebsiella pneumoniae, hypervirulent); assay: IucA enzyme inhibition, biochemical, LOPAC library, absorbance readout (AID 1346212; call rule not given here;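 further: 100% = no compound wells and 0% = no enzyme wells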); conditions: IucA enzyme assay, absorbance (OD) readout; stronger effect = lower value; concentration not given here
[7] = phospholipid biosynthesis inhibitors in animal cells, primary screen, cell-based, LOPAC library, screen 4 (AID 1347384; call rule not given here); conditions: phospholipid biosynthesis inhibition screen, at 10 µM
[8] = tested on: F380Y; assay: modulators of BK channel variants, profiling panel, selectivity assay, cell-based, U2OS BacMam, thallium flux, beta subunits (AID 1259406); conditions: at 30 µM;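 further: initial slope of Thallos dye fluorescence rise after thallium is added; log ratio against the mean of 0.3% DMSO vehicle wells on the same plate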
[9] = tested on: F380Y/beta1; assay: as above; conditions: at 30 µM
[10] = tested on: F380Y/beta2Delta; assay: as above; conditions: at 30 µM
[11] = tested on: R275C; assay: as above; conditions: at 30 µM
[12] = tested on: R275C/beta1; assay: as above; conditions: at 30 µM
[13] = tested on: R275C/beta2Delta; assay: as above; conditions: at 30 µM
[14] = tested on: R275C/Slo1WT/beta2; assay: as above; conditions: at 30 µM
[15] = polyglutamine-triggered caspase-3 activation inhibitors, cell-based (AID 1583); conditions: polyglutamine-induced caspase-3 activation, cell assay; stronger effect = higher value; concentration not given here
[16] = rescue of polyQ-huntingtin neuronal dysfunction in worms, whole organism, C. elegans mechanosensory neurons, N-terminal huntingtin (AID 1599); conditions: touch response, stronger effect = higher value
[17] = enhancers of glutamate uptake in motor neurons, MN-1 cell line (AID 1612); conditions: MN-1 motor neuron cells, stronger effect = higher value;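 further: tested at 1 µM final; 0% = mean of DMSO vehicle wells on each plate; positive means more glutamate uptake than control and negative means less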
[18] = reducers of polyQ inclusions in PC12 cells, cell-based, NGF-treated PC12, GFPQ80 (AID 1614); conditions: PC12 NGF-treated GFP-polyQ80 inclusion reduction;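 further: lower means fewer inclusions and 0 means no inclusions at all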
[19] = suppressors of polyglutamine aggregation in yeast, 75Q-TubH (AID 1616); conditions: S. cerevisiae 75Q-TubH polyglutamine aggregation suppression; stronger effect = higher value

CC(C)c1cccc(C(C)C)c1O
inactive: period change [1] 0.005 h | survival [2] 5.17 | inhibition [3] -1% | fluorescence ratio (interference) [4] 1 | mean signal [5] 226 | remaining activity [6] 108% | outcome [7] | log fold change Tl+ flux [8] -0.0182 | log fold change Tl+ flux [9] -0.0717 | log fold change Tl+ flux [10] -0.0275 | log fold change Tl+ flux [11] -0.0316 | log fold change Tl+ flux [12] -0.0537 | log fold change Tl+ flux [13] -0.0157 | log fold change Tl+ flux [14] -0.0465

CN1C(=O)CN=C(c2ccccc2)c2cc([N+](=O)[O-])ccc21
inactive: mean signal [5] 228 | log fold change Tl+ flux [8] 0.0275 | log fold change Tl+ flux [9] -0.0526 | log fold change Tl+ flux [10] 0.0676 | log fold change Tl+ flux [11] -0.00261 | log fold change Tl+ flux [12] -0.0104 | log fold change Tl+ flux [13] 0.0315 | log fold change Tl+ flux [14] 0.0318

CN[C@@H](C)[C@H](O)c1ccccc1
inactive: period change [1] -0.07 h

O=P1(NCCCl)OCCCN1CCCl (centres undefined)
inactive: survival [2] 3.83

c1ccc2c(c1)OCC(C1=NCCN1)O2 (centres undefined)
inactive: period change [1] 0.1 h | survival [2] 1.58 | inhibition [3] -7% | fluorescence ratio (interference) [4] 0.9 | remaining activity [6] 109% | outcome [7]

CNCC(O)c1ccc(O)cc1 (centres undefined)
inactive: period change [1] -0.045 h | survival [2] 2.92 | inhibition [3] -2% | fluorescence ratio (interference) [4] 1 | mean signal [5] 258 | outcome [7] | log fold change Tl+ flux [8] -0.0218 | log fold change Tl+ flux [9] -4.2e-05 | log fold change Tl+ flux [10] 0.0172 | log fold change Tl+ flux [11] -0.0246 | log fold change Tl+ flux [12] 0.022 | log fold change Tl+ flux [13] 0.0197 | log fold change Tl+ flux [14] 0.0309

CN1CCN(C(=O)O[C@H]2c3nccnc3C(=O)N2c2ccc(Cl)cn2)CC1
active: mean signal [5] 290
inactive: log fold change Tl+ flux [8] -0.0134 | log fold change Tl+ flux [9] -0.0113 | log fold change Tl+ flux [10] 0.0361 | log fold change Tl+ flux [11] 0.0376 | log fold change Tl+ flux [12] 0.0325 | log fold change Tl+ flux [13] 0.0513 | log fold change Tl+ flux [14] -0.0138

NC1=NC(=O)C(c2ccccc2)O1 (centres undefined)
inactive: mean signal [5] 245 | log fold change Tl+ flux [8] -0.012 | log fold change Tl+ flux [9] -0.0441 | log fold change Tl+ flux [10] -0.0196 | log fold change Tl+ flux [11] 0.00173 | log fold change Tl+ flux [12] 0.00542 | log fold change Tl+ flux [13] -0.00885
active: log fold change Tl+ flux [14] 0.0857

CN[C@@H]1C[C@@H](c2ccc(Cl)c(Cl)c2)c2ccccc21
active: log fold change Tl+ flux [10] 0.44 | log fold change Tl+ flux [11] -0.12 | log fold change Tl+ flux [12] 0.445 | log fold change Tl+ flux [13] 0.134
inactive: period change [1] 0.04 h | inhibition [3] -2% | fluorescence ratio (interference) [4] 0.9 | mean signal [5] 207 | remaining activity [6] 107% | outcome [7] | log fold change Tl+ flux [8] 0.0202

CC[C@]1(O)CC[C@H]2[C@@H]3CCC4=CCCC[C@@H]4[C@H]3CC[C@@]21C
inactive: log fold change Tl+ flux [8] 0.0652 | log fold change Tl+ flux [10] -0.0162 | log fold change Tl+ flux [11] 0.0162 | log fold change Tl+ flux [14] 0.0508
active: log fold change Tl+ flux [9] -0.128 | log fold change Tl+ flux [12] 0.231 | log fold change Tl+ flux [13] 0.196

CC[C@@H](CO)NC(=O)[C@@H]1C=C2c3cccc4c3c(cn4C)C[C@H]2N(C)C1
inactive: period change [1] 0.11 h | fluorescence ratio (interference) [4] 1 | remaining activity [6] 112% | outcome [7]

C=C1C[C@@H]2[C@H](CC[C@]3(C)C(=O)CC[C@@H]23)[C@@]2(C)C=CC(=O)C=C12
inactive: log fold change Tl+ flux [8] -0.00852 | log fold change Tl+ flux [9] 0.059 | log fold change Tl+ flux [10] 0.0277 | log fold change Tl+ flux [11] -0.00349 | log fold change Tl+ flux [12] 0.0308 | log fold change Tl+ flux [13] 0.00258 | log fold change Tl+ flux [14] 0.0155

CCCC(C)C1(CC)C(=O)N=C(S)NC1=O (centres undefined)
0.929: aggregation suppression score [19]
15.2%: inhibition [15]
-8.64: rescue above control [16]
15.5%: glutamate uptake change [17]
2: inclusion score [18]

CC1(C)C(C=C(Cl)Cl)C1C(=O)OC(C#N)c1cccc(Oc2ccccc2)c1 (centres undefined)
inactive: survival [2] 64.8

Nc1ccncc1
2: inclusion score [18]
-15.5%: inhibition [15]
26.7: rescue above control [16]
-9.57%: glutamate uptake change [17]
1.23: aggregation suppression score [19]
inactive: period change [1] 0.07 h | inhibition [3] -4% | fluorescence ratio (interference) [4] 0.9 | remaining activity [6] 103% | outcome [7]
